Assay results: PubChem BioAssay AID1159580 (chemical genetic matrix, 2015)
Values joined by “and” are separate entries in the source; they are usually repeats but may differ in a detail not shown here. Equal entries are not always repeated. Among all 5,500 compounds or so, about 2,000 (36%) were called active. Roughly 18% stayed inconclusive and do not appear here. No stated cut-off is given here; in the data, active means normalized growth mostly below about 0.91 (no sharp cut-off); inconclusive means no clear call, values can overlap the other calls; inactive means mostly above about 0.92. The list shows a part of the results.

Assay: chemical genetic growth profiling, strain panel (AID 1159580);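 further: tested at 20 µM; growth read once vehicle control cultures reached saturation at 30 °C; 1 = growth at the plate median or of vehicle wells; lower values mean less growth of the strain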
Conditions: growth OD

Measured: normalized growth

COCCOC(=O)C1=C(C)NC(C)=C(C(=O)OC(C)C)C1c1cccc([N+](=O)[O-])c1 (stereo unspecified)
inactive: S. cerevisiae deletion strains, locus YJR075W, strain HOC1, hits give low values 1.01 | S. cerevisiae deletion strains, locus YKL009W, strain mrt4, hits give low values 0.967 | S. cerevisiae deletion strains, locus YKL068W, hits give low values 1 | S. cerevisiae deletion strains, locus YKL085W, strain MDH1 (second series), hits give low values 0.986 | S. cerevisiae deletion strains, locus YKL085W, strain MDH1, hits give low values 0.986 | S. cerevisiae deletion strains, locus YKL160W, strain elf1, hits give low values 1.02 | S. cerevisiae deletion strains, locus YKL190W, strain CNB1, hits give low values 0.997 | S. cerevisiae deletion strains, locus YKR001C, strain vps1, hits give low values 1.01 | S. cerevisiae deletion strains, locus YKR026C, strain gcn3, hits give low values 1.01 | S. cerevisiae deletion strains, locus YKR091W, strain srl3, hits give low values 0.995 | S. cerevisiae deletion strains, locus YLL001W, strain dnm1, hits give low values 1.01 | S. cerevisiae deletion strains, locus YLL026W, hits give low values 1 | S. cerevisiae deletion strains, locus YLL041C, strain sdh2, hits give low values 1.01 | S. cerevisiae deletion strains, locus YLR027C, strain aat2, hits give low values 1 | S. cerevisiae deletion strains, locus YLR039C, strain RIC1, hits give low values 1.02 | S. cerevisiae deletion strains, locus YLR058C, strain SHM2, hits give low values 1 | S. cerevisiae deletion strains, locus YLR102C, strain apc9, hits give low values 1.02 | S. cerevisiae deletion strains, locus YLR113W, strain HOG1, hits give low values 0.954 | S. cerevisiae deletion strains, locus YLR221C, strain rsa3, hits give low values 1 | S. cerevisiae deletion strains, locus YLR258W, strain gsy2, hits give low values 1.01 | S. cerevisiae deletion strains, locus YLR262C, strain YPT6 (second series), hits give low values 0.988 | S. cerevisiae deletion strains, locus YLR262C, strain YPT6, hits give low values 1.05 | S. cerevisiae deletion strains, locus YLR268W, strain sec22, hits give low values 0.993 | S. cerevisiae deletion strains, locus YLR320W, strain mms22, hits give low values 0.984 | S. cerevisiae deletion strains, locus YLR330W, strain CHS5, hits give low values 1.01 | S. cerevisiae deletion strains, locus YLR342W, strain FKS1 (second series), hits give low values 1.01 | S. cerevisiae deletion strains, locus YLR342W, strain FKS1, hits give low values 1.02 | S. cerevisiae deletion strains, locus YLR357W, strain rsc2, hits give low values 1.02 | S. cerevisiae deletion strains, locus YLR370C, strain arc18, hits give low values 1 | S. cerevisiae deletion strains, locus YLR371W, strain rom2, hits give low values 1.01 | S. cerevisiae deletion strains, locus YLR384C, strain iki3, hits give low values 1.02 | S. cerevisiae deletion strains, locus YLR418C, strain cdc73, hits give low values 0.974 | S. cerevisiae deletion strains, locus YML016C, strain PPZ1, hits give low values 1 | S. cerevisiae deletion strains, locus YML032C, strain rad52, hits give low values 1.01 | S. cerevisiae deletion strains, locus YML120C, strain ndi1, hits give low values 1.03 | S. cerevisiae deletion strains, locus YML124C, strain tub3, hits give low values 1.01 | S. cerevisiae deletion strains, locus YMR058W, strain fet3, hits give low values 1.02 | S. cerevisiae deletion strains, locus YMR078C, strain ctf18, hits give low values 1.02 | S. cerevisiae deletion strains, locus YMR125W, strain sto1, hits give low values 1.06 | S. cerevisiae deletion strains, locus YMR129W, hits give low values 1.01 | S. cerevisiae deletion strains, locus YMR205C, strain PFK2, hits give low values 0.979 | S. cerevisiae deletion strains, locus YMR223W, strain ubp8, hits give low values 1.01 | S. cerevisiae deletion strains, locus YMR231W, strain pep5, hits give low values 1.01 | S. cerevisiae deletion strains, locus YMR263W, strain SAP30, hits give low values 1 and 1.01 | S. cerevisiae deletion strains, locus YMR307W, strain GAS1, hits give low values 1.02 and 1.01 | S. cerevisiae deletion strains, locus YNL067W, strain RPL9B, hits give low values 0.997 | S. cerevisiae deletion strains, locus YNL071W, strain lat1, hits give low values 0.998 | S. cerevisiae deletion strains, locus YNL128W, strain TEP1, hits give low values 1.01 | S. cerevisiae deletion strains, locus YNL153C, strain GIM3, hits give low values 1 | S. cerevisiae deletion strains, locus YNL175C, strain NOP13, hits give low values 0.962 | S. cerevisiae deletion strains, locus YNL183C, strain NPR1, hits give low values 0.93 | S. cerevisiae deletion strains, locus YNL197C, strain WHI3, hits give low values 0.99 | S. cerevisiae deletion strains, locus YNL209W, strain ssb2, hits give low values 1 | S. cerevisiae deletion strains, locus YNL224C, strain SQS1, hits give low values 1.01 | S. cerevisiae deletion strains, locus YNL233W, strain BNI4, hits give low values 1 | S. cerevisiae deletion strains, locus YNL248C, strain rpa49, hits give low values 1.03 | S. cerevisiae deletion strains, locus YNL250W, strain rad50, hits give low values 1.02 | S. cerevisiae deletion strains, locus YNL271C, strain bni1, hits give low values 1.01 | S. cerevisiae deletion strains, locus YNL298W, strain CLA4, hits give low values 1 | S. cerevisiae deletion strains, locus YNL307C, strain MCK1, hits give low values 1.01 | S. cerevisiae deletion strains, locus YNL322C, strain KRE1 (second series), hits give low values 1 | S. cerevisiae deletion strains, locus YNL322C, strain KRE1, hits give low values 1.01 | S. cerevisiae deletion strains, locus YNR049C, strain mso1, hits give low values 0.993 | S. cerevisiae deletion strains, locus YNR052C, strain pop2, hits give low values 1.01 | S. cerevisiae deletion strains, locus YOL006C, strain TOP1, hits give low values 1.01 | S. cerevisiae deletion strains, locus YOL012C, strain htz1 1.04 | S. cerevisiae deletion strains, locus YOL147C, strain pex11, hits give low values 1.01 | S. cerevisiae deletion strains, locus YOR001W, strain rrp6, hits give low values 1 | S. cerevisiae deletion strains, locus YOR061W, strain CKA2, hits give low values 0.999 | S. cerevisiae deletion strains, locus YOR069W, strain VPS5, hits give low values 1.01 | S. cerevisiae deletion strains, locus YOR070C, strain gyp1, hits give low values 1.02 | S. cerevisiae deletion strains, locus YOR080W, strain dia2, hits give low values 1.01 | S. cerevisiae deletion strains, locus YOR083W, strain WHI5 (second series), hits give low values 0.986 | S. cerevisiae deletion strains, locus YOR083W, strain WHI5, hits give low values 0.974 | S. cerevisiae deletion strains, locus YOR106W, strain vam3, hits give low values 1 | S. cerevisiae deletion strains, locus YOR136W, strain idh2, hits give low values 1.01 | S. cerevisiae deletion strains, locus YOR144C, strain elg1, hits give low values 1.01 | S. cerevisiae deletion strains, locus YOR184W, strain ser1, hits give low values 1.01 | S. cerevisiae deletion strains, locus YOR231W, strain MKK1, hits give low values 0.935 | S. cerevisiae deletion strains, locus YOR265W, strain rbl2, hits give low values 0.999 | S. cerevisiae deletion strains, locus YOR270C, strain vph1, hits give low values 0.92 | S. cerevisiae deletion strains, locus YOR290C, strain snf2, hits give low values 1.03 | S. cerevisiae deletion strains, locus YOR316C, strain cot1, hits give low values 1.01 | S. cerevisiae deletion strains, locus YPL051W, strain arl3, hits give low values 1.01 | S. cerevisiae deletion strains, locus YPL055C, strain LGE1, hits give low values 1 and 1.02 | S. cerevisiae deletion strains, locus YPL078C, strain atp4, hits give low values 1.03 | S. cerevisiae deletion strains, locus YPL106C, strain sse1, hits give low values 1.08 | S. cerevisiae deletion strains, locus YPL240C, strain hsp82, hits give low values 1.02 | S. cerevisiae deletion strains, locus YPL241C, strain CIN2, hits give low values 0.985 | S. cerevisiae deletion strains, locus YPL256C, strain CLN2, hits give low values 0.955 | S. cerevisiae deletion strains, locus YPR119W, strain clb2, hits give low values 1.01 | S. cerevisiae deletion strains, locus YPR141C, strain kar3, hits give low values 1.02 | S. cerevisiae deletion strains, locus YPR163C, strain tif3, hits give low values 1.01 | S. cerevisiae deletion strains, locus YPR167C, strain met16, hits give low values 1.01 | S. cerevisiae deletion strains, strain wtn01, hits give low values 1 | S. cerevisiae strains, strain wild type, hits give low values 1
